From ChEMBL document CHEMBL4513216, “Probing the Open Global Health Chemical Diversity Library for Multistage-Active Starting Points for Next-Generation Antimalarials” (ACS Infect Dis, 2020) come the findings set out here.

The whole screen tested about 69,000 compounds, of which about 8,600 (12%) showed an effect of 50% or more. For the sample, strong results were picked, then their nearest neighbours and some compounds at random.

The experiment has as its system Plasmodium berghei. The experiment is described as follows: Screen against P. berghei liver stage (PbLuc), transformed with Luciferase, at 10uM. The format is functional, HepG2. The settings on record: tested at 10 uM.
With `Cc1nc(C#N)c(N2CCC(c3nc(-c4ccc(F)cc4)no3)CC2)o1`, the INHIBITION amounted to 34%. On to `CC1CCCN(CCNC(=O)c2ccn(-c3ccccc3)n2)C1` (stereo not drawn), for which the INHIBITION is 29.4%. For `COCCO[C@H]1CCN(C(=O)c2ccco2)[C@H]1Cc1cnn(C)c1` the value was -22.5%. Take `Cc1ccoc1C(=O)N1C[C@@H](OCC2CC2)[C@H]2OCCC[C@H]21`: the INHIBITION is 55.2%.

Regarding `COc1cccc(CN2CCC(O)(c3ccc(C)cn3)CC2)c1OC`, the INHIBITION is -57.5%. For `CCCS(=O)(=O)N1C[C@@H]2CN(Cc3ccoc3)CCO[C@@H]2C1` the value was -58.9%; for `Cc1cnn(CC2CN(Cc3nnc(-c4ccccc4)o3)CCO2)c1` (stereo not drawn), -13.3%; for `Cc1noc([C@@]23CCO[C@@H]2CCN(S(=O)(=O)c2cccnc2)C3)n1`, 44.8%.

Regarding `CC(NC(=O)CSCC(N)=O)c1ccccc1Oc1ccccc1` (stereo not drawn), the INHIBITION is on record as 71.4%. For the compound `Cn1ncc(NCc2cc(F)cc(F)c2)c(Cl)c1=O`, the INHIBITION is 8.48%. For the compound `Cc1cccc2c1OCCC2NCc1c(C(C)C)nn(C)c1N(C)C` (stereo not drawn), the INHIBITION is -41.2%. Regarding `CCCn1nc2c(cc1=O)CN(Cc1ccccn1)CC2`, the INHIBITION is 58.3%. As to `CC(NC(=O)N1CCCC1)c1ccc(S(N)(=O)=O)cc1` (stereo not drawn), the INHIBITION is 33.7%. With `CCC(CNC(=O)CCn1cncn1)N1CCc2ccccc2C1` (stereo not drawn), the INHIBITION is recorded as -19.5%. For `Cc1cc(N(C)C)nc(C2(C)CCCN2CC(N)=O)n1` (stereo not drawn) the value was 18.8%; for `CN(Cc1ccncc1)C1COC2(CCN(Cc3nccn3C)CC2)C1` (stereo not drawn), 73%; for `O=C(c1cscn1)N1CCc2ncnc(-c3cccnc3)c2CC1`, 23.6%. `Cc1ccccc1N1CC(c2nnc(N)s2)CC1=O` (stereo not drawn): the INHIBITION worked out at -37.1%. Next, `Cc1cc2nc(C(C)C)cc(N(C)CC3CCN(C(C)C)C3)n2n1` (stereo not drawn): 27.6%; `Cc1cnn(CC2CN(Cc3csc(C4CCCC4)n3)CCO2)c1` (stereo not drawn): -6.44%; `O=C(Nc1cccnc1)C1=NN(c2ccccc2)C(=O)CN1`: -141%. In the case of `COCC(c1cccc(C(F)(F)F)c1)N(C)C(=O)c1ccccn1` (stereo not drawn), the INHIBITION worked out at -5.285%. With `CCN1CC2(CC1=O)CN(Cc1ccco1)CCN(C(=O)N(C)C)C2` (stereo not drawn), the INHIBITION is listed as 5.14%. Next, `Cc1ccoc1C(=O)N1CCO[C@H]2[C@H](OCC3CCOCC3)CC[C@@H]21`: -0.182%; `CC1CN(C)c2ccccc2CN1C(=O)c1cc[nH]c(=O)c1` (stereo not drawn): -18.3%. For `CCN1CCN(C(C)CNC(=O)Nc2nnc(C)s2)CC1` (stereo not drawn), the INHIBITION turned out to be 34.6%.

As for `Cc1ccc2[nH]c(=O)cc(C(=O)N[C@@H]3C[C@@H](CO)N(C)C3)c2c1`, the INHIBITION is 46.7%.

With `COCCNc1c(-c2ccc(C)cc2)c(=O)c1=O`, the INHIBITION is on record as 25.3%. For `CN(CC(=O)N1CCOC(CCc2ccccc2)C1)Cc1ccccn1` (stereo not drawn) the value was 54.2%. Next, `Cc1ccc(CNC(=O)N(C)Cc2cnn(C)c2)s1`: 25.5%; `COCC1CC2(CCN(CC3CC3)CC2)CN1Cc1ccccn1` (stereo not drawn): 13.1%. For `O=C([C@H]1CC[C@@H]2[C@@H](CCN2Cc2nccs2)O1)N1CCOCC1` the value was -1.12%; for `O=C(N1CCCO1)[C@@]12CCO[C@@H]1CCN(Cc1ccccc1)C2`, -10.4%; for `Cc1noc(C)c1CN(C)CCc1nc(-c2cccc(Cl)c2)no1`, 88.1%. In the case of `COc1cc(C(=O)Nc2c(C)noc2C)ccc1C`, the INHIBITION is reported as 18.6%. Next, `Cc1cc(-c2nccs2)nc(C2CCN(Cc3ccc(F)cc3)CC2)n1`: 52.7%. Regarding `Cc1cc(N2CCN3CCCCC3C2)n2nc(C)c(C)c2n1` (stereo not drawn), the INHIBITION is 16.8%.

On to `CN1CC(C(=O)NC2(c3ccc(Cl)cc3)CCOCC2)CC1=O` (stereo not drawn), for which the INHIBITION was found to be 8.31%. Regarding `CC1(c2ncc(CN(CC(=O)O)Cc3ccccc3)cn2)CCCCO1` (stereo not drawn), the INHIBITION came out at 16.9%. Next, `CC(C)c1nccc(CN(C)Cc2cccc(-n3cccn3)c2)n1`: 6.9%. For `CC(C)(C)c1cn2c(n1)C(CNCc1cnn3ccccc13)CCC2` (stereo not drawn) the value was 51.1%; for `O=C(NC1CCN(c2ccccc2Br)C1)c1c[nH]nn1` (stereo not drawn), 34.2%; for `COCCN1C(=O)[C@@H]2CC[C@H]1CN(C(=O)Cc1ccc(O)c(Cl)c1)C2`, -82.7%.

Turning to `O=c1cc(CN2CCCC(CCc3c(F)cccc3F)C2)[nH]c(=O)[nH]1` (stereo not drawn), the INHIBITION is reported as 58.5%. For `CN(CC1CC1)c1ccc2ccc(C(=O)NCCN3CCOCC3)cn12` the value was 23.2%; for `CC(C)c1nc(CSc2nnc(-c3cccs3)n2CC(N)=O)no1`, -49.7%; for `Cc1cccc(N2CCC(N3CCC4(CCCNC4=O)C3)CC2)c1C` (stereo not drawn), 32.7%. Next, `COCCN1CCn2c(nc3cc(C(=O)NC(C)C)ccc32)C1`: 19.3%.

On to `Cc1cnn(CC2CCCN2C(=O)CCc2ccc3c(c2)OCO3)c1` (stereo not drawn), for which the INHIBITION amounted to 9.64%. With `COCc1ncc(CN2CCC3(CCNCC3)CC2)cn1`, the INHIBITION was 18.5%. Next, `Cc1cnc(C(=O)N2CCOCC2C)cn1` (stereo not drawn): 33.7%; `Cc1cc(C(=O)NC2CCc3c(ccc(=O)n3CC(C)C)C2)no1` (stereo not drawn): 2.7%. Next, `CCOc1ccc(CSC(C)c2nc(C)no2)nc1` (stereo not drawn): 60.2%; `CN(C)CCCN(Cc1ccco1)Cc1ccnn1C1CCCCO1` (stereo not drawn): -0.232%; `Cc1cccc(COC[C@H]2CC[C@H]3[C@H](CCN3Cc3ccco3)O2)n1`: 68.4%. For `CO[C@@H]1CCN(Cc2ccccn2)[C@@H]2CN(Cc3ccco3)C[C@@H]21`, the INHIBITION is reported as 20.9%.

With `CC(C)[C@H]1CN(Cc2c[nH]nn2)C[C@@H]1NC(=O)C1CCOCC1`, the INHIBITION is recorded as 16.3%. For `Cc1ccc(-c2cc(-c3c(C)nn(CCO)c3C)c(C#N)c(N)n2)cc1` the value was 14.1%. Take `Cc1cn2nc(N3CCCC3Cn3nc(C)nc3C)sc2n1` (stereo not drawn): the INHIBITION stood at -39.7%. Next, `CC(C)c1ncc(CNC2(c3ccc(Cl)cc3)CC2)cn1`: -33.4%; `NC(=O)c1cncc(Oc2cccc(CN3CCCC3)c2Cl)n1`: 24.4%; `Cc1ccc(NC2CCN(C(=O)COC3CCCCC3)CC2)nn1`: -7.81%. Consider `OC1(Cn2ccc3ccncc32)CCN(Cc2ccccn2)CC1`, for which the INHIBITION came to 37%. Consider `c1cnn(CC2CCCN2c2ncnc3sccc23)c1` (stereo not drawn), for which the INHIBITION is 79.7%.

`COc1cccc(S(=O)(=O)CCN2CCCC2c2ccc[nH]2)c1` (stereo not drawn): the INHIBITION was 32.3%.

Turning to `CNC(=O)CCc1cc(C2CCCN2S(C)(=O)=O)nc(C)n1` (stereo not drawn), the INHIBITION came out at 6.33%. For the compound `O=C(c1ccco1)N1CC2(CCNCC2)c2cc(Cl)ccc21`, the INHIBITION was 51.9%. As to `O=C(NCCc1ccncc1)c1cccc(S(=O)(=O)NC2CC2)c1`, the INHIBITION is -78.5%. Next, `CNc1snc(C)c1C(=O)N1CCCC(n2cc(C)cn2)C1` (stereo not drawn): 58.5%; `c1cnc(-c2cnc(N3CCCCC3)nc2C2CCCO2)cn1` (stereo not drawn): -14.1%. Next, `COc1cc(NC2CCS(=O)(=O)C2)ncn1` (stereo not drawn): 33.7%. Turning to `Cc1noc(C)c1CN1CCn2nc(CCC(=O)N3CCCC3)cc2C1`, the INHIBITION was found to be 19.3%. Turning to `CSc1nc(N)c2c(n1)N=C1COC(=O)C1C2c1cccc(Cl)c1` (stereo not drawn), the INHIBITION is 15.9%. Next, `Cc1cc2n(n1)CC(CNCc1cc(C)on1)CN2` (stereo not drawn): 26.8%; `Cc1nccc(C2(C)CCCNC2)n1` (stereo not drawn): 40.4%; `COC(=O)c1ccc(N2CCN(C(=O)c3cc(C)no3)C(C)C2)cc1` (stereo not drawn): -11.4%. For `COC(=O)c1cnn(-c2cc(Oc3cccc(C)c3)ncn2)c1N` the value was 72%; for `CC(NCc1cnc(C2CCC2)s1)c1ccc(-n2cccn2)cc1` (stereo not drawn), 59.4%. Turning to `CCOCC1CN(C(=O)c2cnoc2C)Cc2cnn(C)c21` (stereo not drawn), the INHIBITION was found to be -11.2%. For `CC(C#N)CN(C)Cc1nc2c(cnn2C)c(=O)[nH]1` (stereo not drawn), the INHIBITION is 5.72%. For the compound `c1cc(C2CC2)n2cnc(C3CN(Cc4ccncc4)CCO3)c2c1` (stereo not drawn), the INHIBITION was found to be 51.2%. Next, `COCc1nc(C2CC2)nn1-c1cc(Cl)ccc1OC`: 51.1%; `CCc1nc(C2CCCN(C(=O)C3=NN(C(C)C)C(=O)CC3)C2)no1` (stereo not drawn): 28.7%; `CN(C)[C@@H]1CN(C(=O)CCc2ccccc2)[C@@H]2CCCO[C@H]12`: 8.66%. As to `CC(NC(=O)CCCn1cnc2ccccc2c1=O)c1ncn[nH]1` (stereo not drawn), the INHIBITION is recorded as 11.1%. Regarding `COc1ccc(CCCN(C)C(=O)c2cc(Cl)c[nH]2)cc1OC`, the INHIBITION was 16.6%. For `Cc1nn(C)c(C)c1C(=O)N1CCN(C(=O)CCC2CCCCC2)CC1` the value was 28.7%. For the compound `Cc1cc(C)n(C2CCCN(C(=O)c3cccc4c3OCO4)C2)n1` (stereo not drawn), the INHIBITION amounted to 23.7%.

With `CCSCc1ccnc(NC(=O)C2CCCO2)c1` (stereo not drawn), the INHIBITION was determined as -4.26%.

On to `O=C(NCc1ccccc1Cn1cncn1)N1CCCC1`, for which the INHIBITION came to -33.3%. Next, `COc1cc(C)ccc1S(=O)(=O)N[C@H]1CN(C(C)=O)C[C@@H]1C1CC1`: 55.2%; `Cc1sc(NC(=O)CN(C)CCOc2cccc(F)c2)c(C)c1C`: 9.14%. For `O=S(=O)(Cc1ccccc1)NCC1CCCN(Cc2cccs2)C1` (stereo not drawn) the value was 48.1%.

On to `Cc1cnc(CCNC(=O)C2CCN(S(=O)(=O)c3ccc(F)cc3)C2)s1` (stereo not drawn), for which the INHIBITION is -21.8%. As for `COCCN(CCOC)C(=O)c1cnn(C)c1C`, the INHIBITION was determined as 90.7%. Turning to `Cc1ccsc1C(CNC(=O)c1cc(=O)[nH]c(=O)[nH]1)N(C)C` (stereo not drawn), the INHIBITION amounted to -27.5%.

For `O=C(Cc1cccs1)Nc1cnn(C2CCOCC2)c1`, the INHIBITION is on record as 71.3%. Next, `Cn1ccnc1C(O)c1ccccc1N1CCN(CC2CCCC2)CC1` (stereo not drawn): 13%; `Cc1nc(NC(=O)C(C)n2ncc(Br)c2C)sc1C` (stereo not drawn): 21.5%; `Cc1cc(-c2nccs2)nc(C2CCN(Cc3ccncc3)CC2)n1`: 26.7%. For `CCc1ccc(CNc2cc(N3CCCC3CO)ncn2)s1` (stereo not drawn) the value was 49.1%; for `COCCNC(=O)Nc1cc2c(cc1SC)OCCO2`, 69.1%; for `N#Cc1ccc(C(=O)O)nc1C=Cc1cccc(Cl)c1`, 10.2%.
